For 15 compounds, growth results are on record in PubChem BioAssay (NCI).

The panel holds about 83,000 compounds, 20% with a hit somewhere; the sample as a whole holds those more often.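 Each cell line was grown in a 96-well plate and treated with one concentration of compound for 48 hours. Values below 10 were considered active.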 Unmarked numbers belong to inactive results. Calls of active or inactive are those of the source.

Test systems include T-47D breast; BT-549 breast; MDA-MB-435 melanoma; SW-620 colon; MCF7 breast; HCT-116 colon; HCC-2998 colon; KM12 colon.
Holding throughout (assay): NCI-60 one-dose screen, 48 h (100 = growth as untreated, 0 = no growth, -100 = all killed)
What all share (settings): 10 µM unless noted

`O=C(/C=C(/C=C/c1csc2ccccc12)OB(F)F)/C=C/c1csc2ccccc12`: the growth is 38.4% with T-47D breast; 4.74% (active) in the assay with BT-549 breast; -18.6% (active) in the assay with MDA-MB-435 melanoma; 5.19% (active) in the assay on SW-620 colon; 39.9% in the assay on MCF7 breast; -57.7% (active) in the assay with HCT-116 colon. The figures for the growth in the assay on HCC-2998 colon and with KM12 colon were 92% and 37.7%, respectively.
With `C#CCNC(=O)[C@H](Cc1ccccc1)NC(=O)[C@]12CC[C@@H](C(=C)C)[C@@H]1[C@H]1CC[C@@H]3[C@@]4(C)CCC(=O)C(C)(C)[C@@H]4CC[C@@]3(C)[C@]1(C)CC2`, the growth in the assay on T-47D breast was 49.8%; in the assay on BT-549 breast it was 104%; in the assay on MDA-MB-435 melanoma, 85%; in the assay with SW-620 colon, 64.8%; in the assay with MCF7 breast, 56%; in the assay with HCT-116 colon, 35.3%. The figures for the growth in the assay with HCC-2998 colon and in the assay with KM12 colon were 80.8% and 61.5%, respectively.
`CC(=O)[C@@H]1CC[C@]2(CO)CC[C@]3(C)[C@H](CC[C@@H]4[C@@]5(C)CCCNC(C)(C)[C@@H]5CC[C@]43C)[C@@H]12`: the growth is 103% in the assay on T-47D breast; 101% with BT-549 breast; 96.8% in the assay on MDA-MB-435 melanoma; 103% in the assay with SW-620 colon; 87.1% in the assay on MCF7 breast; 94.3% in the assay with HCT-116 colon. The growth with HCC-2998 colon and with KM12 colon was 101% in each case.
In the case of `Cc1nc2ccc(Cl)cn2c1-c1nnc(SCc2ccc([N+](=O)[O-])cc2)o1`, the growth was 79.8% with T-47D breast; 12.9% in the assay with BT-549 breast; 61.2% in the assay on MDA-MB-435 melanoma; 76.1% in the assay on SW-620 colon; 55.2% in the assay on MCF7 breast; 58.4% in the assay on HCT-116 colon. The growth in the assay with HCC-2998 colon was 83.5%; in the assay with KM12 colon, 72.9%.
For `CN1CCN(CCNc2nccc(-c3c(-c4cccc(O)c4)nc4sccn34)n2)S1(=O)=O`, the growth with T-47D breast is 68.5%; with BT-549 breast it was 52.3%; in the assay on MDA-MB-435 melanoma it was 29.2%; in the assay with SW-620 colon, 65.4%; with MCF7 breast, 71.3%; with HCT-116 colon, 25.1%. Moreover, the growth in the assay with KM12 colon was 34.4%.
Consider `N#Cc1cccc(-c2ccc3c(c2)NC(=O)/C3=C\c2ccc[nH]2)c1`, for which the growth is -28.7% (active) in the assay on T-47D breast; 17.4% in the assay with BT-549 breast; 43.9% with MDA-MB-435 melanoma; 51.6% in the assay on SW-620 colon; 10.1% in the assay with MCF7 breast; 73% with HCT-116 colon. Besides, the growth in the assay on KM12 colon was 20.4%.
Take `N/C(=N\C(N)=N\c1nc2ccccc2s1)c1ccnc(Br)c1`: the growth is 54.3% with T-47D breast; 41.9% in the assay with BT-549 breast; -25.2% (active) in the assay on MDA-MB-435 melanoma; 13.5% in the assay on SW-620 colon; 16.6% with MCF7 breast; 20.2% with HCT-116 colon. Moreover, the growth with HCC-2998 colon was 70.3%; with KM12 colon, 23.9%.
On to `Cc1ccc(-n2c3c(c(-c4ccccc4)c2-c2ccccc2)C2=NCCN2C=N3)cc1`, for which the growth in the assay with T-47D breast was 72.7%; with BT-549 breast, 107%; with MDA-MB-435 melanoma it was 97.8%; with SW-620 colon it was 89.9%; in the assay on MCF7 breast, 86.8%; with HCT-116 colon it was 76.5%. For the same compound, the growth was 108% with HCC-2998 colon and 90.5% in the assay on KM12 colon.
As for `CCOC(=O)c1cc(C(=O)c2cc(OC)cc(OC)c2)n2ccc3ccccc3c12`, the growth in the assay on T-47D breast is 95%; in the assay with BT-549 breast it was 74.7%; in the assay with MDA-MB-435 melanoma it was 99.5%; in the assay on SW-620 colon, 102%; in the assay on MCF7 breast it was 99.2%; with HCT-116 colon, 84%. Besides, the growth is 108% in the assay with HCC-2998 colon and 100% with KM12 colon.
Turning to `N#CC1C(C#N)C(C(=O)c2ccc(Br)cc2)N2c3ccccc3C=CC12` (stereo not given), the growth in the assay with T-47D breast was 49.3%; with BT-549 breast it was 93.2%; in the assay on MDA-MB-435 melanoma, 16%; with SW-620 colon, 66.4%; with MCF7 breast, 13%; with HCT-116 colon, 68.5%. For the same compound, in the assay with KM12 colon, the growth is 22.3%.
`CCOC(=O)C1=C(C)NC(SCc2cc(=O)oc3ccc(F)cc23)=N[C@@H]1c1cccc2ccccc12`: the growth was 82.4% in the assay with T-47D breast; 102% with BT-549 breast; 99.1% with MDA-MB-435 melanoma; 101% in the assay with SW-620 colon; 84.3% with MCF7 breast; 76.9% in the assay on HCT-116 colon. For the same compound, the growth was 105% in the assay with HCC-2998 colon and 97.7% in the assay with KM12 colon.
On to `CCCCCN1C=C/C(=C\C(=O)N(C)c2ccccc2Br)c2ccccc21`, for which the growth with T-47D breast was 77.3%; with BT-549 breast, 116%; with MDA-MB-435 melanoma, 99.4%; with SW-620 colon it was 97%; in the assay with MCF7 breast, 94.3%; in the assay on HCT-116 colon, 87.2%. Further, the values for the growth in the assay with HCC-2998 colon and with KM12 colon were 102% and 98.4%, respectively.
Take `ClC1=C(Br)C(Br)(Br)C(=C(Br)Br)C1(Br)Br`: the growth in the assay with T-47D breast was 73.6%; with BT-549 breast, 113%; with MDA-MB-435 melanoma, 107%; with SW-620 colon it was 54%; in the assay on MCF7 breast, 76.8%; with HCT-116 colon, 79.9%. For the same compound, the growth in the assay on HCC-2998 colon is 115%; in the assay with KM12 colon, 101%.
For `COc1cc(/C=C2\COc3ccc(-c4ccccc4)cc3C2=O)cc(OC)c1`, the growth in the assay on T-47D breast is 70.3%; in the assay with BT-549 breast, 74.7%; in the assay on MDA-MB-435 melanoma it was 66%; in the assay on SW-620 colon, 62.8%; in the assay with MCF7 breast it was 57.3%; with HCT-116 colon, 62.1%. The growth with KM12 colon is 68.5%.
In the case of `O=C1Nc2ccccc2/C1=C\c1c(-c2ccc(F)cc2)nc2ccccn12`, the growth in the assay with T-47D breast is 60.6%; in the assay on BT-549 breast, 69.6%; in the assay with MDA-MB-435 melanoma, -21.1% (active); in the assay with SW-620 colon, 64.5%; with MCF7 breast, 62.8%; with HCT-116 colon, 64.2%. Also, the growth with KM12 colon is 46.3%.
